Assay results published in PubChem BioAssay (NCATS).
Values joined by “and” are separate entries in the source; they are usually repeats but may differ in a detail not shown here. Equal entries are not always repeated. Results filed as inconclusive are left out. A call without a number means that no potency is given here. Active and inactive are the calls of the source. Unless noted, calls follow the shape of the dose curve; as a rule, active = well fitted curve in the direction sought with a large enough effect; inconclusive = small, poorly fitted or top-dose-only effect, or another doubt; inactive = no such curve, though single readings can be large; an effect the other way counts as inactive or inconclusive.

How the values were obtained:
[1] = biological target: Voltage-gated inwardly rectifying potassium channel KCNH2 (Homo sapiens) (UniProt Q12809); assay: qHTS Assay for Small Molecule Inhibitors of the Human hERG Channel Activity (AID 588834); conditions: U2OS BacMam hERG, FluxOR thallium flux fluorescence; series mostly up to 46.1 µM;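 also: lower thallium flux fluorescence means stronger hERG block; nearly all actives have a fitted effect of over 50% in size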; also: potency is read from the fitted curve at half-maximal effect
Voltage-gated inwardly rectifying potassium channel KCNH2 (Homo sapiens), sequence (Q12809 whole entry, looked up): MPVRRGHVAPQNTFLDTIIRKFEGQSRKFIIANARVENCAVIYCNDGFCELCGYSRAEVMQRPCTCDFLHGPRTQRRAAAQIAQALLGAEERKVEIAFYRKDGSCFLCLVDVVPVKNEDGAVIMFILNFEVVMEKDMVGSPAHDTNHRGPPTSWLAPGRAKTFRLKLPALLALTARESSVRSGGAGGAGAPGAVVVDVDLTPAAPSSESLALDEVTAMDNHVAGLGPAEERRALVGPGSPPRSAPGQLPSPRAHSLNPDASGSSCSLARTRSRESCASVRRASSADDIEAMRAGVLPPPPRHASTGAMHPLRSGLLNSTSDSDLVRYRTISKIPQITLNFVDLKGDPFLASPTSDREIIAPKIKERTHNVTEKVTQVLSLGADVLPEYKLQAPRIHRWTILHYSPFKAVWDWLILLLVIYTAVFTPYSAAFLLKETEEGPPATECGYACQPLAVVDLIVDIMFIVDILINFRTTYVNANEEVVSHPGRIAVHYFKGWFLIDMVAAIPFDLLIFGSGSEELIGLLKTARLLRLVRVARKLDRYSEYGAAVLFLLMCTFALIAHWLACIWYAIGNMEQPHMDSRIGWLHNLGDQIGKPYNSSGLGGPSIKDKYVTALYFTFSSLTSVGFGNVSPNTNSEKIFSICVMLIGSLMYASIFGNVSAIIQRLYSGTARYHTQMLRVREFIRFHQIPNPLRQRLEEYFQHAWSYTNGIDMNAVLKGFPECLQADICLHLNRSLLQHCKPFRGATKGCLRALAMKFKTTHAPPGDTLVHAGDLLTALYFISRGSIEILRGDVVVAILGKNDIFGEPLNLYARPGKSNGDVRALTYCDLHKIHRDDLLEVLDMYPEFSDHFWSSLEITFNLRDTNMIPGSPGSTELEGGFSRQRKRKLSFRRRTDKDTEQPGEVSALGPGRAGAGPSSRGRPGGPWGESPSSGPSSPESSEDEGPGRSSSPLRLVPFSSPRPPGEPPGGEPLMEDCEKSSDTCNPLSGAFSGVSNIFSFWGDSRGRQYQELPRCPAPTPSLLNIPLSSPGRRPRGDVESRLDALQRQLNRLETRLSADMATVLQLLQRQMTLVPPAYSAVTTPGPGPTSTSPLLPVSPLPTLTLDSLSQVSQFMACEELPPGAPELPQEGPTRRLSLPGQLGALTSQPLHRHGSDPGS
Procedure, shortened: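 hERG-BacMam U2OS, 2000 cells/well; 0.7X FluxOR loading 1 hr RT dark; cpd ~10 min 37 °C; stim buffer; FDSS fluorescence 2 min @ 1 s; AC50 Hill fit.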

[2] = biological target: Luciferin 4-monooxygenase (Photinus pyralis) (UniProt P08659); assay: Biochemical firefly luciferase enzyme assay for NPC (AID 624030);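 also: purified P. pyralis luciferase at 10 nM with luciferin and ATP substrate; nearly all actives have a fitted effect of over 70% in size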; conditions: purified P. pyralis luciferase, luminescence, 5 min; series mostly up to 58.6 µM
Luciferin 4-monooxygenase (Photinus pyralis), sequence (P08659 whole entry, looked up): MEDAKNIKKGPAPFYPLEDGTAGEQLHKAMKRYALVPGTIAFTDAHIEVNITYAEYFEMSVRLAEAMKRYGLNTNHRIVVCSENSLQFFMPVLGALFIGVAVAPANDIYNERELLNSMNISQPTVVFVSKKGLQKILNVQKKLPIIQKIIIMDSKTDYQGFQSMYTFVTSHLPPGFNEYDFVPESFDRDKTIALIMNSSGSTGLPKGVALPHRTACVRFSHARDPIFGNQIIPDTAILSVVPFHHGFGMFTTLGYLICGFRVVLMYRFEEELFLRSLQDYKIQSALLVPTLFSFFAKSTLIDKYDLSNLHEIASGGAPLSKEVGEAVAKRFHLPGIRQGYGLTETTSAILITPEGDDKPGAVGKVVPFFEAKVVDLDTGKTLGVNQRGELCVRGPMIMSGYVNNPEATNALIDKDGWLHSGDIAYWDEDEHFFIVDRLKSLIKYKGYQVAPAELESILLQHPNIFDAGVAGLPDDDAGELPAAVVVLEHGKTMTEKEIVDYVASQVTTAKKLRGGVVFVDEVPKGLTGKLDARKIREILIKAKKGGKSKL
Procedure, shortened: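 Counter-screen for direct inhibition of the luciferase enzyme by approved-drug library compounds, run at 10 nM enzyme in 50 mM Tris acetate (final). Luminescence was read within 5 min of enzyme-buffer addition and normalized to PTC124 versus DMSO (0%).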

[3] = S16 Schwann cell PMP22 intronic element beta-lactamase assay (AID 624044; calls by dose curve; also: nearly all actives have a fitted effect of over 15% in size; also: potency is read from the fitted curve at half-maximal effect); conditions: S16 rat Schwann cells, PMP22 element beta-lactamase FRET, 24 h; series mostly up to 38.3 µM
Procedure, shortened: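 Rat S16 Schwann cells with beta-Lac driven by a PMP22 intronic element, compound-treated 24 h at 37 °C. LiveBLAzer FRET B/G read: 460 nm normalized to potassium clavulanate vs DMSO; 535 nm FRET as viability; concentration-effect curves classified.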

[4] = S16 Schwann cell viability assay (CellTiter-Glo assay) (AID 624031); conditions: S16 rat Schwann cells viability, 24 h; series mostly up to 57.5 µM; also: nearly all actives have a fitted effect of over 70% in size; also: potency is read from the fitted curve at half-maximal effect
Procedure, shortened: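 Cells were seeded at 500-750 per well in phenol red-free DMEM with 10% FBS and left overnight. Compounds or DMSO were pinned in, incubation ran 24 h at 37 °C/5% CO2, then CellTiter-Glo reagent was added and luminescence measured.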

[5] = S16 Schwann cell PMP22 intronic element firefly luciferase assay (AID 624032); conditions: S16 rat Schwann cells, PMP22 element FLuc, 24 h; series mostly up to 57.5 µM; also: nearly all actives have a fitted effect of over 30% in size; also: potency is read from the fitted curve at half-maximal effect
Procedure, shortened: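 Rat S16 Schwann cells stably carrying a PMP22 intronic element-driven Fluc reporter were seeded overnight, then exposed to compounds for 24 h at 37 °C. Luminescence was normalized to PTC124 (positive control) and DMSO (0% activity).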

[6] = biological target: Glutaminase kidney isoform, mitochondrial (Homo sapiens) (UniProt O94925); assay: qHTS for Inhibitors of Glutaminase (GLS): LOPAC Validation (AID 624146); conditions: glutaminase enzyme activity inhibition; series mostly up to 46.1 µM;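 also: glutamate product detected by oxidase and peroxidase coupled Amplex red fluorescence gain; nearly all actives have a fitted effect of over 60% in size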
Glutaminase kidney isoform, mitochondrial (Homo sapiens), sequence (O94925 whole entry, looked up, canonical isoform): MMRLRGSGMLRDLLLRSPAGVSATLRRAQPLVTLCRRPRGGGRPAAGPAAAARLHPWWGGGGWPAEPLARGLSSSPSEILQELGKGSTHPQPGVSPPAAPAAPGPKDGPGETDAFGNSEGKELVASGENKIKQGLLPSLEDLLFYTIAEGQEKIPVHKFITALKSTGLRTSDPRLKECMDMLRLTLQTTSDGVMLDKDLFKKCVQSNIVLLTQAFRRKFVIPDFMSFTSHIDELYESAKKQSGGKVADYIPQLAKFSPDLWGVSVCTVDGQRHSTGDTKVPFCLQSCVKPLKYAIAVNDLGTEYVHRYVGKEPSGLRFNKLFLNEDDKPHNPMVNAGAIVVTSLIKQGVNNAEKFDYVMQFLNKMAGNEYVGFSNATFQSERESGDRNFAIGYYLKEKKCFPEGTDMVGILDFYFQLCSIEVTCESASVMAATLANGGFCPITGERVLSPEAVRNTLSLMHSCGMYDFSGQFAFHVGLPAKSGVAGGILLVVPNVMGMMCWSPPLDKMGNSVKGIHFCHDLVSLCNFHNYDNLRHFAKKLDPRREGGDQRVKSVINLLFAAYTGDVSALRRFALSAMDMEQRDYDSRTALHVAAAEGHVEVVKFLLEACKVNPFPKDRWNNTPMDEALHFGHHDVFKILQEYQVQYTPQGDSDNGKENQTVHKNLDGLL
Procedure, shortened: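 hKGA in 45 mM KH2PO4 pH 8.2, 0.02% Tween-20 with pin-transferred compounds; 1 mM L-glutamine (stock) plus glutamate oxidase/HRP/Amplex Red coupling added. Fluorescence read initially and after 30 min at RT.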

SMILES | Potency [1] | Potency [2] | Potency [3] | Potency [4] | Potency [5] | outcome [6]
CC(C)(C)NC(=O)[C@H]1CC[C@H]2[C@@H]3CC[C@H]4NC(=O)C=C[C@]4(C)[C@H]3CC[C@]12C | inactive | – | – | – | – | –
COc1cccc(N(C)C(=S)Oc2ccc3c(c2)CCCC3)n1 | 3.16 µM (active) | inactive | inactive | – | – | –
CCOC(=O)c1ccc(OC(=O)CCCCCN=C(N)N)cc1 | inactive | inactive | – | inactive | inactive | –
C[C@@H](NCCCc1cccc(C(F)(F)F)c1)c1cccc2ccccc12 | 11.2 µM (active) | inactive | inactive | 12.8 µM (active) | 14.4 µM (active) | –
CC(C)OC(=O)C(C(=O)OC(C)C)=C1SC=CS1 | inactive | inactive | inactive | inactive | inactive | –
COc1cnc(NS(=O)(=O)c2ccc(N)cc2)nc1 | inactive | inactive | – | inactive | inactive | –
Nc1[nH]c(=O)ncc1F | inactive | inactive | – | inactive | inactive | –
Oc1c(Cl)cc(Cl)c2cccnc12 | inactive | inactive | 28.2 µM (active) | – | 3.61 µM (active) | –
COc1cc2ncnc(Nc3cccc(Cl)c3)c2cc1OC | inactive | – | – | – | – | inactive
OCc1ccc(-c2nn(Cc3ccccc3)c3ccccc23)o1 | inactive | – | – | – | – | inactive
O=C(O)c1cccnc1 | inactive | inactive | – | inactive | inactive | –
CCCc1nc(C)c2c(=O)[nH]c(-c3cc(S(=O)(=O)N4CCN(CC)CC4)ccc3OCC)nn12 | inactive | inactive | – | – | inactive | –
O=C(O)C1CCCN(CCC=C(c2ccccc2)c2ccccc2)C1 (configuration not stated) | 11.2 µM (active) | – | – | – | – | inactive
CNC(=O)c1cc(Oc2ccc(NC(=O)Nc3ccc(Cl)c(C(F)(F)F)c3)cc2)ccn1 | 7.08 µM (active) | inactive | 15.8 µM (active) | – | 12.8 µM (active) | –
COc1ncnc(NS(=O)(=O)c2ccc(N)cc2)c1OC | inactive | inactive | – | inactive | inactive | –
